From PubChem
Dicer processing: inhibitors of Dicer pre-microRNA processing, primary screen, biochemical, cat-ELCCA, chemiluminescence | Endoribonuclease Dicer (Homo sapiens), Q9UPY3 | cat-ELCCA pre-miR-21 Dicer processing; stronger effect = higher value | z-score at 25 µM | 6% of 47,000 active | AID 1347074, 2019; in the data active = z-score above about 3, passing the limit was not always enough;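 also: higher signal means more uncleaved substrate so more Dicer inhibition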
Target sequence (Q9UPY3 whole entry, looked up): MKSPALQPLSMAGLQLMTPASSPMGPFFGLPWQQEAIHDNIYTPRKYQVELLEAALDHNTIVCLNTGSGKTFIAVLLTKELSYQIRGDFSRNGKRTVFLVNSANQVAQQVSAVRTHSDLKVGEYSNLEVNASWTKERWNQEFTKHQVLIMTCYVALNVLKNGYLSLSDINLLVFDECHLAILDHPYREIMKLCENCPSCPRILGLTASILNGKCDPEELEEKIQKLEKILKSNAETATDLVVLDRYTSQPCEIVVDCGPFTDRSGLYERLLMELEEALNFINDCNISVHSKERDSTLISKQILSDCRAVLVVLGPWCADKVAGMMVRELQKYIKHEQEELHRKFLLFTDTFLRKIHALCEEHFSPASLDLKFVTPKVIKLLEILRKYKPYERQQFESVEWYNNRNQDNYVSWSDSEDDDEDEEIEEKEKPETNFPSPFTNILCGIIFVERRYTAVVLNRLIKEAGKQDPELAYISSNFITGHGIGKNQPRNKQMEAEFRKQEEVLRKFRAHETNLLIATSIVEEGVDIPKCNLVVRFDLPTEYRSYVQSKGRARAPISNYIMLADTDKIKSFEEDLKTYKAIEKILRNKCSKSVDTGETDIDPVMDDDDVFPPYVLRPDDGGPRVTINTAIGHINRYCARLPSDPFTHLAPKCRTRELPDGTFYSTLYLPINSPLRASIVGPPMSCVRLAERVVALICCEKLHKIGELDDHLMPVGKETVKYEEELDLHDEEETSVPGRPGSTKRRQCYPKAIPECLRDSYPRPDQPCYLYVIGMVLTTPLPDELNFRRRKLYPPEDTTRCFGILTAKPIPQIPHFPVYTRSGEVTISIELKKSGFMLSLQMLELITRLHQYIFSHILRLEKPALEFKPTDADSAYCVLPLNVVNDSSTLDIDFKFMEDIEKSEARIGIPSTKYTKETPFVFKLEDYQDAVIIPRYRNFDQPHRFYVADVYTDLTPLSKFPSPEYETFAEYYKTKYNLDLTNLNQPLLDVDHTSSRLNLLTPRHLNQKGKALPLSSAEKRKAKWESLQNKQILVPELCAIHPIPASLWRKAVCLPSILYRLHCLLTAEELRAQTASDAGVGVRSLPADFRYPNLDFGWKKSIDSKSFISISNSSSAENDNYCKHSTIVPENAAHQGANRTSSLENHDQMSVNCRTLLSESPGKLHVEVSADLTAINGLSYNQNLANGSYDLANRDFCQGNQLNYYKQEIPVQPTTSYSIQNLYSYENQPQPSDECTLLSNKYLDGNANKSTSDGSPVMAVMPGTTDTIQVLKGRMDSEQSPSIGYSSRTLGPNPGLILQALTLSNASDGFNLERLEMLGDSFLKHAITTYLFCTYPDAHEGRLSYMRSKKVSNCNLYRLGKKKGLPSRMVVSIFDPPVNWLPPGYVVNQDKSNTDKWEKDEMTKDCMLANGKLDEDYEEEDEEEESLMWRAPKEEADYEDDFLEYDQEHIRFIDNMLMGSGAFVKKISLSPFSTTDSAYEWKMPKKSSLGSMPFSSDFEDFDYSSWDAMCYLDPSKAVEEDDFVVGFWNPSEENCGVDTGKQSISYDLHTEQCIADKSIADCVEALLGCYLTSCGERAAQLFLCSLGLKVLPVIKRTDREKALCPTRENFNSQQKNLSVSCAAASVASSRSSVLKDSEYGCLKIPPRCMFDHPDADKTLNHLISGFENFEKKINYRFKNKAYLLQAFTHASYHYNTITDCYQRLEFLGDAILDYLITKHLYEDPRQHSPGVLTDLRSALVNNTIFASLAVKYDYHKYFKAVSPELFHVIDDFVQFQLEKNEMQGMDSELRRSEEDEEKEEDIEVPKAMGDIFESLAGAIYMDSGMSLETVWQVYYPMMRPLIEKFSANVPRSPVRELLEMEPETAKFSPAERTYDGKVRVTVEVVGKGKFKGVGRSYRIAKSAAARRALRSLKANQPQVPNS
Hits are given with their value; . = inactive. The sample as a whole holds a higher share of hits than the screen did.

SMILES | Dicer processing
Cc1ccc([N+](=O)[O-])c(NC(=O)c2nn(-c3ccccc3)nc2C)c1C | .
NC1=C(c2ccccc2)C(=O)c2ccccc21 | .
CCOc1c(Nc2ccccc2O)c(=O)c1=O | 4.12
N#Cc1c(OCC(F)(F)F)ccc(C(N)=O)c1OCC(F)(F)F | .
c1ccc2c(CN3CCN(Cc4ccc5c(c4)OCO5)CC3)c[nH]c2c1 | .
Nc1nnc(-c2nonc2N)s1 | .
O=C(Cc1ccccc1)N(c1ccc2oc(=O)sc2c1)S(=O)(=O)c1cccs1 | 5.4
Oc1ccc(-c2csc(Cc3c[nH]c4ccccc34)n2)cc1O | 5.6
COc1ccc(OCCn2cc(C(=O)c3cccs3)c3ccccc32)cc1 | .
CCOC(=O)c1cc(/C(C)=N/Nc2ccccc2C(F)(F)F)on1 | .
Cc1cc2n(n1)C(c1ccc(N3CCCC3)cc1)Nc1c(C)cccc1-2 (stereo unspecified) | .
N#C/C(=C\Nc1ccc(Cl)cn1)S(=O)(=O)c1ccccn1 | .
CCOC(=O)c1c(NCc2cc(OC)ccc2O)sc2c1CCC2 | 4.08
CCCCOCC1CC2(CC(C)(c3csc(N)n3)OC2=O)C(=O)O1 (stereo unspecified) | .
O=C(OCc1ccccc1)C(O)C(O)C(=O)OCc1ccccc1 (stereo unspecified) | .
CCc1ccccc1NC(c1ccccn1)c1ccc2cccnc2c1O (stereo unspecified) | 8
COCCCN1C(=O)C(=O)/C(=C(\O)c2ccc(OC)cc2)C12C(=O)N(C)c1ccccc12 (stereo unspecified) | .
CCc1[nH]nc2c1C(c1ccccc1)C(C#N)=C(N)O2 (stereo unspecified) | .
Cc1ccccc1-c1nc2ccccc2[nH]1 | .
COc1ccc(Nc2n[nH]c(N)n2)cc1 | 5.57
COc1ccccc1C1N(c2ccccc2)OC(=O)N1c1ccccc1 (stereo unspecified) | .
CC12C(=O)N(c3ccc(F)cc3)C(=O)C1ON(c1ccccc1)C2c1ccccc1O (stereo unspecified) | .
COc1ccc(/C(O)=C2\C(=O)C(=O)N(CCCn3ccnc3)C2c2ccc(C(C)C)cc2)cc1 (stereo unspecified) | .
Cc1ccc(C(=O)Nc2cnc3sc(C)nn3c2=O)cc1 | 4.8
CCOCCOC(=O)C1=C(C)NC2=C(C(=O)CC(C)(C)C2)C1c1ccc(OC)c(Br)c1 (stereo unspecified) | .
SMILES | Dicer processing
C=C(C)Cn1c(SCCC)nc2sc3c(c2c1=O)CC(C)(C)OC3 | .
CCOc1ccc(C2C(C(=O)OCCOC)=C(C)NC3=C2C(=O)CCC3)cc1OC (stereo unspecified) | .
COc1ccc(OC/C(N)=N/OC(=O)CO/N=C(\C)c2ccc(Cl)cc2)cc1 | .
Cc1ccc(N=Cc2cc(-c3ccccc3)sc2O)c(C)c1 | .
COc1ccc(NC(=O)Nc2nnc(C3CC3)s2)cc1OC1CCCC1 | 6.5
CSc1ccncc1C(=O)Nc1cc(Cl)cc(Cl)c1 | .
Cc1ccc(/C=C2\CCCC(CN(C)C)C2=O)cc1 (stereo unspecified) | .
CC(C)(C)c1ccc(C(=O)/C=c2\[nH]c(=O)/c(=C\c3cccs3)s2)cc1 | 3.38
COC(=O)c1sccc1N/N=C(\C#N)S(=O)(=O)c1ccc(Cl)cc1 | .
O=C(NNc1ccccc1)Nc1cc(Cl)sc1Cl | .
CC(C)(C)c1csc(NNC(=O)c2ccc(Cl)cc2)n1 | .
COc1ccccc1C1Nc2ccc(C)cc2-c2cc(C)nn21 (stereo unspecified) | 3.5
Cn1ncc2c(NNS(=O)(=O)c3ccc(Cl)cc3)ncnc21 | .
O=C(NC(=S)N1CCCCC1)c1ccccc1 | .
CCOC(=O)C(NC(C)=O)(Nc1ccccc1C)C(F)(F)F (stereo unspecified) | .
CCCCOc1ccc(C2c3c(oc4ccccc4c3=O)C(=O)N2c2ccccn2)cc1 (stereo unspecified) | .
COC(=O)c1sc(Sc2ccc(C(F)(F)F)cn2)c2c1CC(C)(C)CC2=O | .
Cc1cc(C)c(C(=O)CC2(O)C(=O)Nc3ccc(C)cc32)c(C)c1 (stereo unspecified) | .
Cc1ccc(N2CCn3c2nc2c3c(=O)n(CC(=O)O)c(=O)n2C)cc1 | .
Cc1cc(NCCC(C)C)n2ncnc2n1 | .
Cc1ccc(-n2c(C)ccc2C)nc1 | .
CCCCCn1c(C2CC(=O)N(c3ccccc3)C2)nc2ccccc21 (stereo unspecified) | 5.33
CC1=CC(C)(C)Nc2ccc(OC(=O)c3ccccc3Br)cc21 | 4
COc1cc(NC(=S)N(N)CCO)c(OC)cc1Cl | .
CCc1ccc(-c2ncnn2-c2ccc(Cl)cc2)cc1 | 3.24
SMILES | Dicer processing
CC1(C)CC(=O)C=C(SCc2c(Cl)cccc2Cl)S1 | .
COc1cc(C(=O)O)c(N)c(OC)c1OC | .
c1cc2c(cc1-c1csc(-c3ccc4c(c3)OCCO4)n1)OCO2 | .
COc1ccc(OC)c(C2SCCN2S(=O)(=O)c2ccc(-c3ccccc3)cc2)c1 (stereo unspecified) | .
Cc1ccc(NC(=S)N(CCC#N)C2CCCCC2)cc1 | .
CC(C)(C)c1cc(Oc2ccc([N+](=O)[O-])cn2)ccc1Oc1ccc([N+](=O)[O-])cn1 | .
CNC(=S)NNC(=O)c1sc2nnc(-c3ccccc3)c(-c3ccccc3)c2c1N | .
Cc1cc(Cc2cccs2)c(=O)[nH]n1 | .
CSC1=C(C#N)C(=O)NC(c2c(Cl)cccc2Cl)S1 (stereo unspecified) | .
CS(=O)(=O)n1nccc1/C=C/c1cccs1 | .
Cc1cc(C)c2nc(Nc3nc(C)cc(C)n3)nc(C)c2c1 | 3.28
C=CCc1c(C)nc(SC)nc1Nc1ccc(C(=O)OCC)cc1 | .
CCCNC(=O)Nc1n[nH]c(Nc2ccc(Cl)cc2)n1 | .
Clc1ccc2c(c1)C1CC(c3ccccc3)=NN1C(c1ccncc1)O2 (stereo unspecified) | 15
COc1cccc2c1OC(c1ccc(O)cc1)N1N=C(c3ccccc3O)CC21 (stereo unspecified) | .
CCC(Sc1nnc2c3ccccc3n(C)c2n1)C(=O)NC(C)c1ccccc1 (stereo unspecified) | .
O=[N+]([O-])c1cc(Cl)ccc1Oc1c(Cl)cccc1Cl | .
C=CCOc1ccc(/C(O)=C2/C(=O)C(=O)N(CCCOC)C23C(=O)N(C)c2ccccc23)cc1C (stereo unspecified) | .
COC(=O)C1=C(C)NC2=C(C(=O)CCC2)C1c1sc2ccccc2c1C (stereo unspecified) | .
Clc1ccc(-c2cn3c(n2)COc2ccccc2-3)cc1 | .
COc1cccc(O)c1C1=Nc2ccccc2SC(c2ccccc2)C1 (stereo unspecified) | .
Cc1cccc(NC(c2ccncc2)c2ccc3cccnc3c2O)c1 (stereo unspecified) | .
Nc1nc(SCC(=O)c2ccc(Cl)cc2)nc2sc3c(c12)CCCCC3 | .
O=c1c(Br)coc2ccccc12 | .
CCOC(=O)c1nnn(-c2cc(Cl)cc(Cl)c2)c1Sc1ccc(C)cc1 | .
Cc1c(C(=O)Nc2ccccc2SCc2cccc(Cl)c2F)cnn1-c1ccccc1 | .
